This excerpt belongs to a sample that is enriched for hits.
Tgondii IFNg = T. gondii growth inhibition under IFN-gamma. Toxoplasma gondii growth in IFN-gamma-treated host cells; active compounds read low. activity change, negative = inhibition, % (no concentration beside the values). 3.8% of 69,000 active; in the data active = activity change below about -70%, passing the limit was not always enough;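 also: host cells are HeLa cells infected with Toxoplasma gondii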
Hits are given with their value; ! = not confirmed by another sample.

What do the screens show for `CCOc1ccccc1O[C@H](c1ccccc1)[C@H]1CNCCO1` (racemic)?
Tgondii IFNg: inactive

Results for Cc1ccsc1CN(CCN(C)C)C(=O)c1cn[nH]n1 ?
Tgondii IFNg: inactive

Results for CCc1nc([C@H]2CN(C)C[C@@H]2C(=O)NCCc2cnccn2)c(C)[nH]1 ?
Tgondii IFNg: inactive

How did CCn1ccnc1CN(C)c1ccc(-c2ccccc2OC)nn1 do in these assays?
Tgondii IFNg: inactive

What do the screens show for `CCCc1cc(=O)n2[nH]c(C(F)(F)F)c(-c3ccc(OC)cc3)c2n1`?
Tgondii IFNg: inactive

What do the screens show for `Cc1ccc(Cl)cc1NC(=O)COc1ccccc1Br`?
Tgondii IFNg: -83.1

How did Cc1nnsc1C(=O)Nc1ncc(-c2ccccc2)n1C do in these assays?
Tgondii IFNg: inactive

What do the screens show for `Cc1cc(C)n(-c2cccc(-c3ccc(S(N)(=O)=O)cc3F)c2)n1`?
Tgondii IFNg: inactive

How did O=C(Nc1ccccc1)c1cc2n(n1)CCNC2 do in these assays?
Tgondii IFNg: inactive

What do the screens show for `C=C(C)Cc1c(C)nc(-c2ccc(Cl)cc2)nc1OC(=S)N(CC)CC`?
Tgondii IFNg: -98

How did Fc1cccnc1OCC1CNCc2cncn2C1 (centres undefined) do in these assays?
Tgondii IFNg: inactive

What do the screens show for `O=C(c1ccn[nH]1)N1CCC2(CC(=O)N(c3ccc(F)cc3)C2)C1` (centres undefined)?
Tgondii IFNg: -92.1

How did COCC1c2nnn(C)c2CCN1C(=O)Cc1cccc(F)c1 (centres undefined) do in these assays?
Tgondii IFNg: inactive

What do the screens show for `CCC(=O)NCc1ccccc1-c1ccc2c(c1)OCCO2`?
Tgondii IFNg: inactive

Results for O=C(CCCCCCC(=O)Nc1ccccc1)NO ?
Tgondii IFNg: -84!

What do the screens show for `N#Cc1cnn(-c2ncnc3c2cnn3-c2ccccc2)c1N`?
Tgondii IFNg: -93

How did Cc1cc(C(=O)N2CCCC3(CC2)CN(C)C(=O)O3)c2c(C)nn(C)c2n1 (centres undefined) do in these assays?
Tgondii IFNg: inactive

What do the screens show for `O=C(CCc1nc2ccccc2[nH]1)NCCc1ccc(C(F)(F)F)cc1`?
Tgondii IFNg: inactive

What do the screens show for `Cc1ccc(-c2nc(C)c(CCNC(=O)C(=O)Nc3cc(Cl)ccc3C)s2)cc1`?
Tgondii IFNg: inactive

How did COc1ccc(NC(=O)CN2C(=O)CCc3cc(S(=O)(=O)N4CCCCC4)ccc32)cc1OC do in these assays?
Tgondii IFNg: inactive

What do the screens show for `Cc1ccc(-c2cc(-c3ccccc3)nc(-n3nc(C)cc3C)n2)cc1`?
Tgondii IFNg: -103.5

How did Nc1nc(-c2ccc(Br)s2)cs1 do in these assays?
Tgondii IFNg: inactive

How did C=CCNc1ccccc1C(=O)N(C)Cc1nc(C)cs1 do in these assays?
Tgondii IFNg: inactive

What do the screens show for `CCn1cc(-c2ccnc3c2ccn3C)cn1`?
Tgondii IFNg: inactive

Results for Cc1ccc(S(=O)(=O)NC(=O)c2ccccc2)cc1 ?
Tgondii IFNg: inactive

Results for COc1cc(OC)c(NC(=O)Nc2ccc(-c3nc(-c4ccccc4)co3)cc2)cc1Cl ?
Tgondii IFNg: -85.0

What do the screens show for `COc1ccc(-c2nc(Nc3cc(C)cc(C)c3)c3ccccc3n2)cc1`?
Tgondii IFNg: inactive

Results for c1coc(CN2CCC3O[C@H](COCCN4CCCC4)CCC32)c1 (some centres undefined) ?
Tgondii IFNg: inactive

Results for Cc1nc(-c2cccc(-c3cccc4ccnn34)c2)no1 ?
Tgondii IFNg: inactive

How did CC(C)Nc1n[nH]c2nc(C3CCN(C(=O)C(C)C)CC3)cc(C(F)(F)F)c12 do in these assays?
Tgondii IFNg: inactive

What do the screens show for `COc1ccccc1CNC(=O)CN1C(=O)CCc2cc(S(=O)(=O)N3CCCCC3C)ccc21` (centres undefined)?
Tgondii IFNg: inactive

Results for CC(C)N(C)Cc1noc2c1CN(C(=O)c1cnccn1)CC2 ?
Tgondii IFNg: inactive

What do the screens show for `Cc1cccc(NCc2c(C#N)c3ccccc3n2C)c1`?
Tgondii IFNg: inactive

Results for Cc1nn(-c2ccccc2)nc1C(=O)Sc1ccc(Cl)cc1 ?
Tgondii IFNg: inactive

What do the screens show for `Cc1ccc2c(c1)C(=O)NC1(CCN(C(=O)Cc3ccccc3Cl)CC1)N2C`?
Tgondii IFNg: inactive

What do the screens show for `OCCN1CCN(CC/C=C2/c3ccccc3Sc3ccc(C(F)(F)F)cc32)CC1`?
Tgondii IFNg: -77.2

Results for CCn1c(SCc2nnc(-c3ccccc3)o2)nnc1-c1cc(OC)cc(OC)c1 ?
Tgondii IFNg: inactive

Results for COc1ccccc1-c1cc(=O)n(-c2nc3ccccc3s2)[nH]1 ?
Tgondii IFNg: inactive

What do the screens show for `CC(C)[C@H](O)C(=O)N[C@@H](C)C(=O)N[C@H]1C(=O)N(C)CCc2ccccc21`?
Tgondii IFNg: inactive

Results for COc1ccc(S(=O)(=O)N2CCC3(CC2)Nc2cc(OC)ccc2-n2cccc23)cc1 ?
Tgondii IFNg: inactive

Results for O=C(Nc1ccc(F)cc1)c1c(O)c2cccnc2n(-c2cccc(F)c2)c1=O ?
Tgondii IFNg: inactive

From PubChem
